The source of these data is publication PMC11062922 (Nature Chemical Biology, 2023).

Holding throughout (set-up): species or system human, MV4-11 + K-562 + COLO205 + SK-N-BE2 + OVCAR-8
One test relates to BMPR1A. Particulars: read-out: apparent Kd; compound concentrations: 100 nM and 1000 nM (sheet 'Samples'), CATDS: 4.5522705937236799E-2; n = 1.
The test system of another test is ERBB3. Particulars: read-out: apparent Kd; compound concentrations: 100 nM and 1000 nM (sheet 'Samples'), CATDS: 9.8413353572783496E-2; n = 1.
The test system of a further test is STK10. Conditions: read-out: apparent Kd, n = 1.
The next test concerns ACVR2B. Particulars: read-out: apparent Kd; compound concentrations: 100 nM and 1000 nM (sheet 'Samples'), CATDS: 2.76899291361602E-2; n = 1.
A further test relates to EPHB3. Conditions: read-out: apparent Kd; compound concentrations: 100 nM and 1000 nM (sheet 'Samples'), CATDS: 6.3203902610818402E-2; n = 1.
In the next test the test system is CDK4. Conditions: read-out: apparent Kd, n = 1.
Another test has as its system CDK7. Particulars: read-out: apparent Kd, n = 1.
The test system of another test is ERCC2. Particulars: read-out: apparent Kd, n = 1.
The next test deals with NUAK1. Conditions: read-out: apparent Kd, n = 1.
The subject of the next test is PKN3. Conditions: read-out: apparent Kd, n = 1.
Another test has as its system AURKA. Conditions: read-out: apparent Kd, n = 1.
The subject of another test is MAPK10. Conditions: read-out: apparent Kd, n = 1.
The subject of another test is MAP2K2. Conditions: read-out: apparent Kd; compound concentrations: 100 nM and 1000 nM (sheet 'Samples'), CATDS: 3.1784212717953002E-2; n = 1.
The next test concerns LIMK1. Particulars: read-out: apparent Kd, n = 1.
For a further test, the system named is MAPK11. Particulars: read-out: apparent Kd; compound concentrations: 100 nM and 1000 nM (sheet 'Samples'), CATDS: 2.56124612703456E-2; n = 1.
Another test concerns SYK. Particulars: read-out: apparent Kd, n = 1.
A further test deals with ADCK3. Conditions: read-out: apparent Kd, compound concentrations: 100 nM and 1000 nM (sheet 'Samples'), n = 1.
Where [1] appears, read: compound concentrations:100 nM and 1000 nM (sheet 'Samples').

Molecules are shown by their SMILES. Like-named read-outs stand apart in the source and are kept apart here.

As for `Cc1cc(O)cc(C)c1/C=C/c1cncc(-c2nn[nH]n2)c1.Cl` [GW441806A], the potency estimated from few doses is 1370 nM in the test on BMPR1A; 174 nM in the test with ERBB3; 2050 nM in the test on STK10 (compound concentrations: 100 nM and 1000 nM (sheet 'Samples'), CATDS: 4.0928454430712802E-2).
Consider `Cc1ccc(O)cc1Nc1ccnc2ccc(C(C)(C)C)cc12` [GW856805X], for which the potency estimated from few doses is 1250 nM with ACVR2B and 31.7 nM in the test on EPHB3.
As to `N#Cc1cccc(Nc2nccc(-c3cnn4ncccc34)n2)c1` [GW778894X], the potency estimated from few doses in the test with CDK4 (setting [1]) is 1830 nM; in the test on CDK7 (setting [1]) it was 373 nM; in the test with ERCC2 (setting [1]), 780 nM; with NUAK1 (setting [1]), 792 nM.
On to `CC(=O)c1c(-c2ccncc2)[nH]c(-c2ccncc2)c1C` [GW493036X], for which the potency estimated from few doses with PKN3 (setting [1]) was 1070 nM.
In the case of `CN(C)Cc1ccc(-c2ccc3c(Nc4ccc(Oc5ccccn5)cc4)ccnc3c2)o1` [GW567148X], the potency estimated from few doses is 573 nM in the test with CDK7 (compound concentrations: 100 nM and 1000 nM (sheet 'Samples'), CATDS: 2.45792325734666E-2); 534 nM in the test on ERCC2 (compound concentrations: 100 nM and 1000 nM (sheet 'Samples'), CATDS: 2.5327932043398099E-2); 1730 nM in the test with PKN3 (compound concentrations: 100 nM and 1000 nM (sheet 'Samples'), CATDS: 1.7061922393971401E-2).
As to `COc1cc2ncn(-c3cc(OCCCc4ccccc4)c(C(N)=O)s3)c2cc1OC` [GSK205189A], the figures for the potency estimated from few doses in the test on CDK7 (setting [1]), in the test with ERCC2 (setting [1]) and in the test on NUAK1 (setting [1]) were 79.1 nM, 39.9 nM and 1770 nM, respectively.
Take `CNC(=O)c1ccccc1Nc1nc(Nc2cccc(CS(C)(=O)=O)c2)ncc1C.O=CO` [GSK1520489A]: the potency estimated from few doses in the test on AURKA (compound concentrations: 100 nM and 1000 nM (sheet 'Samples'), CATDS: 6.1882254370992797E-2) is 16.9 nM; in the test on MAPK10 (compound concentrations: 100 nM and 1000 nM (sheet 'Samples'), CATDS: 1.2611209241053301E-2), 502 nM; in the test on NUAK1 (compound concentrations: 100 nM and 1000 nM (sheet 'Samples'), CATDS: 1.6678428283329098E-2), 217 nM; in the test with STK10 (compound concentrations: 100 nM and 1000 nM (sheet 'Samples'), CATDS: 2.4296695352096099E-2), 88.5 nM.
Take `CN1CCN(Cc2ccc(-c3ccc4c(Nc5ccc(Oc6ccccn6)cc5)ccnc4c3)o2)CC1` [GW567140X]: the potency estimated from few doses with MAP2K2 is 2090 nM.
With `O=S(=O)(CCOCc1ccc(-c2ccc3ncnc(Nc4ccc(OCc5cccc(F)c5)c(Cl)c4)c3c2)o1)c1ccccc1` [GW615311X], the potency estimated from few doses is 1020 nM with AURKA (compound concentrations: 100 nM and 1000 nM (sheet 'Samples'), CATDS: 3.2222679542607199E-2); 1500 nM in the test on LIMK1 (compound concentrations: 100 nM and 1000 nM (sheet 'Samples'), CATDS: 2.6639361665983699E-2); 1070 nM in the test on MAPK10 (compound concentrations: 100 nM and 1000 nM (sheet 'Samples'), CATDS: 3.14341615066977E-2); 1650 nM in the test on MAPK11; 2200 nM in the test on PKN3 (compound concentrations: 100 nM and 1000 nM (sheet 'Samples'), CATDS: 2.28065209428794E-2); 2300 nM in the test with SYK (compound concentrations: 100 nM and 1000 nM (sheet 'Samples'), CATDS: 2.2434221169995199E-2).
As to `COc1cc2ncn(-c3cc(OCc4ccncc4)c(C(N)=O)s3)c2cc1OC` [GSK336313A], the potency estimated from few doses in the test with STK10 (setting [1]) was 1930 nM.
`CC(=O)N1CCN(c2ccc(Nc3nccc(-c4sc(C(C)C)nc4-c4cccc(NS(=O)(=O)c5ccccc5)c4)n3)cn2)CC1` [GSK1645872A]: the potency estimated from few doses is 570 nM in the test on ADCK3 (CATDS: 3.3548638845590201E-2); 1530 nM with CDK4 (compound concentrations: 100 nM and 1000 nM (sheet 'Samples'), CATDS: 2.3530905499939799E-2); 111 nM in the test with LIMK1 (compound concentrations: 100 nM and 1000 nM (sheet 'Samples'), CATDS: 9.09760903229518E-2).
Take `Nc1nc(N)c2nc(-c3ccccc3)[nH]c2n1` [SKF-12778]: the potency estimated from few doses was 1110 nM with AURKA (setting [1]), 925 nM in the test with MAPK10 (setting [1]) and 1850 nM in the test with SYK (setting [1]).
`CC(C)c1nc(-c2cccc(NS(=O)(=O)c3c(F)cccc3F)c2F)c(-c2ccnc(Nc3ccc(N4CCOCC4)nc3)n2)s1` [GSK2008607A]: the potency estimated from few doses in the test with LIMK1 (compound concentrations: 100 nM and 1000 nM (sheet 'Samples'), CATDS: 3.4604855317968697E-2) was 358 nM.
Take `CC(C)c1nc(-c2ccc(F)c(NS(=O)(=O)c3c(F)cccc3F)c2)c(-c2ccnc(Nc3ccc(N4CCOCC4)nc3)n2)s1` [GSK1804250A]: the potency estimated from few doses in the test with LIMK1 (setting [1]) is 125 nM.
Consider `CC(=O)N1CCN(c2ccc(Nc3nccc(-c4sc(C(C)C)nc4-c4cccc(NS(=O)(=O)c5cccc(Cl)c5)c4)n3)cn2)CC1` [GSK1660437A], for which the potency estimated from few doses with LIMK1 (compound concentrations: 100 nM and 1000 nM (sheet 'Samples'), CATDS: 8.9017548853229503E-2) was 288 nM.
In the case of `CN1CCN(c2ccc(Nc3nc(N)c(C(=O)c4ccc5c(c4)OCCO5)s3)cc2)CC1` [RO0505124-000], the potency estimated from few doses with ADCK3 (CATDS: 0.21536092464867401) was 935 nM.
As for `CS(=O)(=O)c1ccc(-c2cnc(N)c(C(=O)Nc3ccccc3)n2)cc1` [VE-821], the potency estimated from few doses in the test on ADCK3 (CATDS: 0.149033723356022) is 1370 nM.
